In PubChem BioAssay (NCATS):
Values joined by “and” are separate entries in the source; they are usually repeats but may differ in a detail not shown here. Identical values can stand only once. Records with an inconclusive call do not appear. Active and inactive are the calls of the source. Unless noted, calls come from the whole dose curve; as a rule, active = well fitted curve in either direction with a large enough effect (not every such curve was filed as active); inconclusive = small, poorly fitted or top-dose-only effect, or another doubt; inactive = flat fitted curve, though single readings scatter.

Key:
[1] = AP1 Signaling Pathway (AID 357);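 note: ME-180 reporter cells stimulated with EGF at its EC50 level; % is set by controls: 0 for no effect and ±100 for the full control effect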
Summary of the method: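 A ratiometric CCF4 readout (405 nm excitation; 460 and 530 nm emission) quantified AP-1-driven beta-lactamase in ME-180 cells after 5 h with compound and EC50 EGF; AC50 values were derived for activators and inhibitors.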

[2] = NFAT Signaling Pathway (AID 444); conditions: Jurkat NFAT-bla M1, carbachol, beta-lactamase ratio, 5 h; at 17.2 µM (top of the series) unless noted;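 note: carbachol stimulus at about its EC50 of 1 µM final; % is set by controls: 0 for no effect and ±100 for the full control effect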
Summary of the method: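 Jurkat cells with NFAT-driven β-lactamase reporter and co-expressed M1 receptor, stimulated with carbachol (final 1 uM, ~EC50), compound titration, 5 h at 37 °C. CCF4 loaded 1 h at RT; 460/530 nm ratio gave %activity and AC50.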

[3] = Stat Signaling Pathway (AID 446);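 note: ME-180 cervical cancer cells given 40 pM IL-6 alongside compound; SIE-controlled beta-lactamase reporter measured as 460/530 nm FRET emission ratio; % is set by controls: 0 for no effect and ±100 for the full control effect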
Summary of the method: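 ME-180 SIE-bla cells; overnight plating; cpd + IL-6 40 pM, 5 h, 37 C; LiveBLAzer 2.5 h RT; 460/530 nm emission ratio. Normalized to 300 pM IL-6 and 125 nM JAK inhibitor controls.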

[4] = biological target: Glucocorticoid receptor (Homo sapiens) (UniProt P04150); experiment: GR-GFP Redistribution (AID 450;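 active = compounds whose dose series gives a full or clear partial fitted curve of increased nuclear translocation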; note: potency is the fitted concentration of half-maximal effect); conditions: U2OS GR-GFP nuclear translocation, laser cytometry, 2 h
Glucocorticoid receptor (Homo sapiens), sequence (P04150 whole entry, looked up, the tested form may be a part): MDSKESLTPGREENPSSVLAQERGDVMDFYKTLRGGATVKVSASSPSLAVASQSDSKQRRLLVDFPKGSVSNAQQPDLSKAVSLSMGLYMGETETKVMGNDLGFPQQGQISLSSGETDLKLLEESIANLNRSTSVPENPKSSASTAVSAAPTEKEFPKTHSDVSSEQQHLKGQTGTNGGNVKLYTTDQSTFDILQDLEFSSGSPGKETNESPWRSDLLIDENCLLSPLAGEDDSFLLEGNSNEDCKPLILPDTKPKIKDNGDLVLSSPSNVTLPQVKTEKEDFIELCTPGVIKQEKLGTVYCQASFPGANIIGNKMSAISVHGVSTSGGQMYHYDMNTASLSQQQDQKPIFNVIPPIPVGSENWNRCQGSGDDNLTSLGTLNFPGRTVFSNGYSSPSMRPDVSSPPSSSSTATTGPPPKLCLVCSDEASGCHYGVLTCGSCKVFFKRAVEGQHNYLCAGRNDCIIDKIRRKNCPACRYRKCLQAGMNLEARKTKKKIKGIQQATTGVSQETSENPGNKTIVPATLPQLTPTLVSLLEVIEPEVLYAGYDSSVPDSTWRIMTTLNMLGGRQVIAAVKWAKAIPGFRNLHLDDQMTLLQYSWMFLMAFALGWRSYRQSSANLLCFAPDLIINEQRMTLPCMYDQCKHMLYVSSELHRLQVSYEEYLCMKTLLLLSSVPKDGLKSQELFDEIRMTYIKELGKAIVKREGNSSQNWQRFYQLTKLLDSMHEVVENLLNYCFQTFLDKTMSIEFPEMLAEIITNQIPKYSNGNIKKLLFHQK

[5] = biological target: Glucocorticoid receptor (Homo sapiens) (UniProt P04150); experiment: GR-EFC Redistribution (AID 451; calls by dose curve; note: potency is the fitted concentration of half-maximal effect); conditions: CHO-K1 GR-EFC translocation, beta-gal luminescence, 2 h
Summary of the method: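 CHO-K1 cells expressing nuclear EA and GR-ED fragments of b-gal; compounds titrated up to 46 uM final, 2 h at 37 C. GR nuclear translocation read as complemented b-gal luminescence after 1 h RT detection.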

[6] = biological target: Mitogen-activated protein kinase 10 (Mus musculus) (UniProt Q61831); experiment: JNK3 AlphaScreen Assay (AID 530);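 note: kinase came from lysate of stimulated human HepG2 cells; signal reports phosphorylation of biotinylated GST-cJun 1-79 at Ser73 with 10 µM ATP; % is set by controls: 0 for no effect and ±100 for the full control effect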
Summary of the method: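 Pre-activated (IL-1β/TNFα) JNK3 in HepG2 lysates phosphorylates biotin-GST-cJun(1-79), 10 uM ATP; anti-phospho-cJun(Ser73) AlphaScreen read at room temperature, pH 7.6 Tris buffer. Compounds pre-incubated 15 min as titrations.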

[7] = Cell Viability - BJ (AID 421; calls by dose curve;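 note: potency is the fitted concentration of half-maximal effect; cells exposed to compound for 40 hours at 37 °C before readout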); conditions: BJ fibroblast viability, qHTS
Summary of the method: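 Luminescent ATP signal (CellTiter-Glo, 20 min at room temperature) served as the read-out of viable BJ cells after 40 hours of compound treatment. Responses were scaled between DMSO and 100 uM tamoxifen, and AC50 values were obtained by Hill modeling.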

[8] = Cell Viability - Jurkat (AID 426;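 active = dose-dependent loss of cell ATP signal giving a full or clear fitted curve, ranked by lower potency value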; note: potency is the fitted concentration of half-maximal effect); conditions: qHTS
Summary of the method: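 Jurkat (Clone E6-1) cells, 5000/well in complete medium, exposed to compounds for 40 hr at 37C; intracellular ATP measured by CellTiter-Glo luminescence after 20 min at room temperature. AC50 from Hill fits.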

[9] = Cell Viability - Hek293 (AID 427;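 active = compounds whose dose-response curve shows a full or clear partial loss of cell viability, called from curve shape rather than a numeric limit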;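 note: potency is the fitted concentration of half-maximal effect; cells exposed to compound for 40 hours at 37 °C before reading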); conditions: qHTS
Summary of the method: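 Luminescent ATP read-out (CellTiter-Glo, 20 min RT) after 40 hr compound exposure at 37 °C in complete medium. Signal normalized to DMSO (basal) and 100 uM tamoxifen (100% inhibition); concentration-response fitted with the standard Hill equation to give AC50.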

[10] = Cell Viability - HepG2 (AID 433; calls by dose curve;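 note: potency is the fitted concentration of half-maximal effect; potency for ATP loss meaning cytotoxicity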); conditions: qHTS
Summary of the method: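 HepG2 hepatocellular carcinoma cells (1500/well) were treated with compounds for 40 h at 37 °C in complete medium; intracellular ATP was read by CellTiter-Glo luminescence. Data were normalized to DMSO and 100 uM tamoxifen, and AC50 came from Hill fits.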

[11] = Cell Viability - MRC5 (AID 434; calls by dose curve;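 note: potency is the fitted concentration of half-maximal effect; potency reflects cytotoxicity seen as loss of intracellular ATP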); conditions: MRC5 lung fibroblast viability, qHTS
Summary of the method: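 MRC5 normal human lung fibroblasts, 1500 cells/well, exposed to compound for 40 hr at 37 C. Cellular ATP was read by CellTiter-Glo luminescence; data normalized to DMSO and 100 uM tamoxifen, with AC50 from Hill fits.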

[12] = Cell Viability - SK-N-SH (AID 435; calls by dose curve;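 note: potency is the fitted concentration of half-maximal effect; compound exposure lasted 40 h at 37 °C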); conditions: SK-N-SH neuroblastoma cell viability qHTS
Summary of the method: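 SK-N-SH human neuroblastoma cells (1500/well) were exposed to compounds in complete medium for 40 h at 37 °C, and intracellular ATP was then measured by CellTiter-Glo luminescence. AC50 was taken from Hill fits, normalized to DMSO and 100 uM tamoxifen.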

[13] = Cell Viability - N2a (AID 540; active = well fitted curve in the direction sought with a large enough effect; an effect the other way counts as inactive or inconclusive;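 note: plate controls were DMSO alone for no effect and tamoxifen control for full effect; nearly all actives have a fitted effect of over 45% in size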)
Summary of the method: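 Mouse neuroblastoma N2a cells, 1500/well, exposed to compounds 40 h at 37 °C in complete medium. Viability measured as cellular ATP by CellTiter-Glo luminescence; AC50 from Hill fits of concentration-response.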

[14] = Cell Viability - NIH 3T3 (AID 541; active = well fitted curve in the direction sought with a large enough effect; an effect the other way counts as inactive or inconclusive;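 note: plate controls were DMSO alone for no effect and tamoxifen positive control for full effect; nearly all actives have a fitted effect of over 25% in size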)
Summary of the method: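 Mouse NIH 3T3 fibroblasts, 1000 cells/well, rested 5 hr at 37 °C, then exposed to compound for 40 hr at 37 °C in complete medium. Viability read as intracellular ATP by CellTiter-Glo luminescence; AC50 from Hill-equation fits of concentration-response data.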

[15] = Cell Viability - HUV-EC-C (AID 542; active = well fitted curve in the direction sought with a large enough effect; an effect the other way counts as inactive or inconclusive; note: % is set by controls: 0 for no effect and ±100 for the full control effect; nearly all actives have a fitted effect of over 35% in size)
Summary of the method: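 HUV-EC-C human vascular endothelial cells, 1000/well, exposed to compound for 40 hr at 37 °C in complete medium. Intracellular ATP was read by CellTiter-Glo luminescence. AC50 came from Hill-equation fits of concentration-response data.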

[16] = Cell Viability - H-4-II-E (AID 543; active = well fitted curve in the direction sought with a large enough effect; an effect the other way counts as inactive or inconclusive; note: % is set by controls: 0 for no effect and ±100 for the full control effect; nearly all actives have a fitted effect of over 35% in size)
Summary of the method: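 Rat hepatoma H-4-II-E cells, 1500 per well, treated 40 h at 37 °C in complete medium. Cellular ATP read by CellTiter-Glo luminescence; AC50 from Hill fits of concentration-response.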

[17] = Cell Viability - SH-SY5Y (AID 544; active = well fitted curve in the direction sought with a large enough effect; an effect the other way counts as inactive or inconclusive;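 note: 0% = DMSO alone and -100% = 100 µM tamoxifen; nearly all actives have a fitted effect of over 55% in size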); conditions: SH-SY5Y neuroblastoma cell viability; at 92.2 µM (top of the series)
Summary of the method: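 SH-SY5Y human neuroblastoma cells (1500/well) incubated 5 h, then compound-treated 40 h at 37 °C in complete medium. Viability read as intracellular ATP by CellTiter-Glo luminescence after 20 min; AC50 from Hill-equation fits of qHTS concentration-response.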

[18] = Cell Viability - Renal Proximal Tubule (AID 545; active = well fitted curve in the direction sought with a large enough effect; an effect the other way counts as inactive or inconclusive;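 note: 0% = DMSO only and -100% = 100 µM tamoxifen; nearly all actives have a fitted effect of over 40% in size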)
Summary of the method: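 Primary rat renal proximal tubule cells (1000/well) were treated with compounds for 40 hr at 37 °C in complete medium. Intracellular ATP was measured by CellTiter-Glo luminescence, and AC50 values came from Hill-equation fits of concentration-response data.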

[19] = biological target: Cytochrome P450 1A2 (Homo sapiens) (UniProt P05177); experiment: p450-cyp1a2 (AID 410; calls by dose curve;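 note: -100% = full effect of reference inhibitor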)
Cytochrome P450 1A2 (Homo sapiens), sequence (P05177 whole entry, looked up): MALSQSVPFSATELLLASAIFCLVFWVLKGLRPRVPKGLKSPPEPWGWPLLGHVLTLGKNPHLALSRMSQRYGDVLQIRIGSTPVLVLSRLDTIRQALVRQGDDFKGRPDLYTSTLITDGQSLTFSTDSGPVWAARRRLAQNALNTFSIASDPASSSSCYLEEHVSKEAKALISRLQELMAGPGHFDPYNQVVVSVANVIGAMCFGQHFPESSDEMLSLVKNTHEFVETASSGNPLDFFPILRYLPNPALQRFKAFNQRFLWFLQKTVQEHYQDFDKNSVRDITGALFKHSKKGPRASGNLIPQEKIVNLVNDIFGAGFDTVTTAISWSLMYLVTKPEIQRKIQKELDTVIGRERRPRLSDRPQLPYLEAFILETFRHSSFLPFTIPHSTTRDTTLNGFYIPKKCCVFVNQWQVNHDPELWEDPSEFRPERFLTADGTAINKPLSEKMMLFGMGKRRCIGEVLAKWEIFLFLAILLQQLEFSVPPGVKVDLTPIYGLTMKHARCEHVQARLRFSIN
Summary of the method: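 20nM CYP1A2 with 100uM Luciferin-ME (at Km) in 100mM KPO4; compound preincubated 10 min, NADPH regeneration added, 60 min at room temperature. Luciferin quantified by luminescence after detection reagent; normalized to 57 uM furafylline.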

NC(N)=NCCN1CCCCCCC1
inactive: outcome [1] | activity change, negative = inhibition [2] -13.3% | outcome [3] | Potency [4] > 20.6 µM | Potency [5] > 20.6 µM | outcome [6]

O=C1c2ccccc2S(=O)(=O)N1CCCCN1CCN(c2ncccn2)CC1
inactive: Potency [4] > 46 µM | Potency [5] > 46 µM | outcome [6]

C=CCNC(N)=S
inactive: Potency [7] > 92 µM | Potency [8] > 92 µM | Potency [9] > 92 µM | Potency [10] > 92 µM | Potency [11] > 92 µM | Potency [12] > 92 µM | outcome [6] | outcome [13] | outcome [14] | outcome [15] | outcome [16] | viability change, negative = cytotoxic [17] -6.07% | outcome [18]

CC(=O)N[C@@H](CC(C)C)C(=O)O
inactive: outcome [1] | activity change, negative = inhibition [2] 1.74% | outcome [3] | outcome [6]

CC(=O)Nc1ccc(C(=O)O)cc1
inactive: Potency [7] > 92 µM | Potency [8] > 92 µM | Potency [9] > 92 µM | Potency [10] > 92 µM | Potency [11] > 92 µM | Potency [12] > 92 µM | outcome [6] | outcome [13] | outcome [14] | outcome [15] | outcome [16] | viability change, negative = cytotoxic [17] -7.67% | outcome [18]

CCCCCC(N)=O
inactive: Potency [7] > 92 µM | Potency [8] > 92 µM | Potency [9] > 92 µM | Potency [10] > 92 µM | Potency [11] > 92 µM | Potency [12] > 92 µM | outcome [6] | outcome [13] | outcome [14] | outcome [15] | outcome [16] | viability change, negative = cytotoxic [17] -5.16% | outcome [18]

NS(=O)(=O)c1cc2c(cc1C(F)(F)F)NCNS2(=O)=O
inactive: outcome [1] | activity change, negative = inhibition [2] -1.33% and 8.85% | outcome [3] | Potency [4] > 20.6 µM | Potency [5] > 20.6 µM | outcome [6]

CCCCCCCC(=O)OCC(COC(=O)CCCCCCC)OC(=O)CCCCCCC
inactive: Potency [7] > 92 µM | Potency [8] > 92 µM | Potency [9] > 92 µM | Potency [10] > 92 µM | Potency [11] > 92 µM | Potency [12] > 92 µM | outcome [6] | outcome [13] | outcome [14] | outcome [15] | outcome [16] | viability change, negative = cytotoxic [17] -12.2% | outcome [18]

COc1ccc(O)cc1
inactive: Potency [7] > 92 µM | Potency [8] > 92 µM | Potency [9] > 92 µM | Potency [10] > 92 µM | Potency [11] > 92 µM | Potency [12] > 92 µM | outcome [6] | outcome [15] | outcome [16] | viability change, negative = cytotoxic [17] 4.2% | outcome [18]

O=C(O)CCCCC1CCSS1 (stereo not given)
inactive: Potency [7] > 92 µM | Potency [8] > 92 µM | Potency [9] > 92 µM | Potency [10] > 92 µM | Potency [11] > 92 µM | Potency [12] > 92 µM | outcome [6] | outcome [13] | outcome [14] | outcome [15] | outcome [16] | viability change, negative = cytotoxic [17] -17.1% | outcome [18]

NC(=O)CC[C@@H](N)C(=O)O
inactive: outcome [1] | activity change, negative = inhibition [2] 0.712% [at 38 µM] | outcome [3] | Potency [4] > 46 µM | Potency [5] > 46 µM | outcome [6]

C[N+](C)(C)CC[N+]1(C)Cc2c(Cl)c(Cl)c(Cl)c(Cl)c2C1
inactive: Potency [19] | Potency [4] > 46 µM | Potency [5] > 46 µM | outcome [6]

COc1ccc(NS(=O)(=O)c2ccc(N)cc2)nn1
inactive: outcome [1] | activity change, negative = inhibition [2] -4.78% and 5.22% | outcome [3] | Potency [4] > 20.6 µM | Potency [5] > 20.6 µM | outcome [6]

Cc1cc(=O)[nH]c(=S)[nH]1
inactive: Potency [7] > 92 µM | Potency [8] > 92 µM | Potency [9] > 92 µM | Potency [10] > 92 µM | Potency [11] > 92 µM | Potency [12] > 92 µM | outcome [6] | outcome [13] | outcome [14] | outcome [15] | outcome [16] | viability change, negative = cytotoxic [17] -4.62% | outcome [18]

CCS(=O)(=O)CCn1c([N+](=O)[O-])cnc1C
inactive: outcome [1] | activity change, negative = inhibition [2] -9.1% and -28.6% | outcome [3] | outcome [6]

CN(C(=O)c1c(O)c2ccccc2n(C)c1=O)c1ccccc1
inactive: Potency [19] | Potency [4] > 46 µM | Potency [5] > 46 µM | outcome [6]

CC1(C)S[C@@H]2[C@H](NC(=O)C(C(=O)O)c3ccccc3)C(=O)N2[C@H]1C(=O)O (stereo not given in full)
inactive: outcome [1] | outcome [3] | Potency [4] > 20.6 µM
